Laboratory results taken from PubChem BioAssay (EPA / NIEHS).
Inconclusive results are not listed. The source made the active and inactive calls. How the source made its calls: active means hit-call score of the fitted dose curve at least 0.9, where 1 is the maximum; inconclusive means response in the unintended direction; inactive means score below 0.9.

Key:
[1] = TOX21_p53_BLA_p2_viability: Viability Assessment in the Tox21 HCT-116 p53 Agonism Beta-lactamase Assay, Phase 2 (AID 2283591);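 further: compound exposure lasted 16 h at 37 °C; actives lower the ATP signal meaning cytotoxicity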
Procedure, shortened: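 HCT-116 p53-bla cells (4000/well) rested 5 h at 37C, then received compounds in DMSO (217-fold dilution) for 16 h at 37C, 5% CO2. After the CCF4 read, CellTiter-Glo was added; ATP luminescence was read after 30 min at room temperature.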

[2] = biological target: Cellular tumor antigen p53 (Homo sapiens) (UniProt P04637); experiment: TOX21_p53_BLA_p2_ratio: Tox21 HCT-116 p53 Agonism Beta-lactamase Assay, Ratio, Phase 2 (AID 2283592)
Chain of Cellular tumor antigen p53 (Homo sapiens) (P04637 whole entry, looked up): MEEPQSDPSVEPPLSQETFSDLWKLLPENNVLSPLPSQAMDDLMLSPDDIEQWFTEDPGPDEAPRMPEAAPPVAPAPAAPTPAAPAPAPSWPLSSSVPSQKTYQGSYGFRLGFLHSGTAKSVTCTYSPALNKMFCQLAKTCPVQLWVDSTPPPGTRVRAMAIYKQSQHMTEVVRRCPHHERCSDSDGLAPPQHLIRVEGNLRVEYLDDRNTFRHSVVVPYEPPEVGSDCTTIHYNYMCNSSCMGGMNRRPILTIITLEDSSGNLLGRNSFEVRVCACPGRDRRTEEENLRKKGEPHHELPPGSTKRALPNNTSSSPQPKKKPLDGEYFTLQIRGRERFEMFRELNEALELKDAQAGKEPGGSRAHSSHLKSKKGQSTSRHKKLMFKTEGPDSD
Procedure, shortened: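 Gain-of-signal p53 agonism was scored from the beta-lactamase FRET ratio (460/530 nm, 405 nm excitation) in HCT116 cells treated 16 h at 37C, 5% CO2, with DMSO serving as negative control and baseline.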

[3] = TOX21_p53_BLA_p3_viability: Viability Assessment in the Tox21 HCT-116 p53 Agonism Beta-lactamase Assay, Phase 3 (AID 2283593);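 further: cells exposed to compound for 16 h before reading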
Procedure, shortened: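 HCT-116 cells (4000/well) rested 5 h at 37C, then got DMSO compounds by pin tool (217-fold dilution) for 16 h at 37C, 5% CO2. After the bla read, CellTiter-Glo was added and luminescence read at 30 min, room temperature.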

[4] = biological target: Cellular tumor antigen p53 (Homo sapiens) (UniProt P04637); experiment: TOX21_p53_BLA_p3_ratio: Tox21 HCT-116 p53 Agonism Beta-lactamase Assay, Ratio, Phase 3 (AID 2283596)
Procedure, shortened: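 HCT116 p53-bla cells (4000/well) given compound in DMSO (217-fold dilution) after 5 h, incubated 16 h at 37C. CCF4-AM substrate 2 h at room temperature; 460/530 nm emission ratio, gain fitted against DMSO.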

[5] = TOX21_p53_BLA_p4_viability: Viability Assessment in the Tox21 HCT-116 p53 Agonism Beta-lactamase Assay, Phase 4 (AID 2283597);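 further: hits lower the luminescence signal meaning cytotoxicity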
Procedure, shortened: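 Following a 16 h exposure at 37C, the treated HCT116 wells were first read for the FRET ratio. They were then lysed with CellTiter-Glo, and ATP luminescence was recorded after 30 min at room temperature.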

[6] = biological target: Cellular tumor antigen p53 (Homo sapiens) (UniProt P04637); experiment: TOX21_p53_BLA_p5_ratio: Tox21 HCT-116 p53 Agonism Beta-lactamase Assay, Ratio, Phase 5 (AID 2283599)
Procedure, shortened: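 HCT-116 cells carrying a p53-inducible beta-lactamase reporter were seeded at 4000 cells/well and dosed after 5 h with compound in DMSO (217-fold dilution). After 16 h at 37C, CCF4-AM substrate was added for 2 h, and the 460/530 nm emission ratio was scored as gain-of-signal versus DMSO.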

[7] = TOX21_p53_BLA_p5_viability: Viability Assessment in the Tox21 HCT-116 p53 Agonism Beta-lactamase Assay, Phase 5 (AID 2283600)
Procedure, shortened: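 After the 460/530 nm beta-lactamase measurement, the wells received an ATP-detection luciferase reagent; signal was read 30 min later at RT. Compound treatment lasted 16 h on cells pre-incubated 5 h post-seeding.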

[8] = biological target: Cellular tumor antigen p53 (Homo sapiens) (UniProt P04637); experiment: TOX21_p53_BLA_p4_ratio: Tox21 HCT-116 p53 Agonism Beta-lactamase Assay, Ratio, Phase 4 (AID 2283601)
Procedure, shortened: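 HCT116 cells carrying an inducible beta-lactamase reporter were plated at 4000 cells/well, rested 5 h, then exposed to compounds in DMSO (217-fold dilution) for 16 h at 37C. CCF4-AM substrate was loaded 2 h at room temperature; 460/530 nm emission ratio scored gain-of-signal versus DMSO.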

Row | Structure (SMILES) | outcome [1] | outcome [2] | outcome [3] | outcome [4] | outcome [5] | outcome [6] | outcome [7] | outcome [8] | AC50 [2] | AC50 [4] | AC50 [1] | AC50 [3] | AC50 [5] | AC50 [6] | AC50 [7] | AC50 [8]
1 | CCCCCCCCCCCCCCCC(=O)O[C@@H]1[C@@H](O)[C@@H](O)[C@@H]([C@H](NC(=O)[C@@H]2C[C@@H](CCC)CN2C)[C@H](C)Cl)O[C@@H]1SC | inactive | inactive | inactive | inactive | inactive | inactive | inactive | inactive |  |  |  |  |  |  |  | 
2 | O=C1c2ccccc2C(=O)C1c1ccc2ccccc2n1 | inactive | inactive | inactive | inactive | inactive | inactive | inactive | inactive |  |  |  |  |  |  |  | 
3 | C=CC(OCC)OCC | inactive | inactive | inactive | inactive | inactive | inactive | inactive | inactive |  |  |  |  |  |  |  | 
4 | O=C(CS)Nc1ccccc1 | inactive | inactive | inactive | inactive | inactive | inactive | inactive | inactive |  |  |  |  |  |  |  | 
5 | CCO[Si](CCCCl)(OCC)OCC | inactive |  | inactive |  | inactive | inactive | inactive | inactive | 87.7 µM (active) | 86.2 µM (active) |  |  |  |  |  | 
6 | CC1(C)S[C@@H]2[C@H](NC(=O)C(C(=O)O)c3ccccc3)C(=O)N2[C@H]1C(=O)O (stereo not given in full) | inactive | inactive | inactive | inactive | inactive | inactive | inactive | inactive |  |  |  |  |  |  |  | 
7 | Nc1ccc(N)c2ccccc12 |  |  |  | inactive |  |  |  |  | 16.5 µM (active) |  | 46 µM (active) | 3.49 µM (active) | 46 µM (active) | 86 µM (active) | 46 µM (active) | 13.5 µM (active)
8 | COc1cc(NS(C)(=O)=O)ccc1Nc1c2ccccc2nc2ccccc12 |  |  |  |  |  |  |  |  | 7.65 µM (active) | 8.11 µM (active) | 12.8 µM (active) | 15.1 µM (active) | 25.6 µM (active) | 22.1 µM (active) | 33.6 µM (active) | 1.36 µM (active)
9 | Cc1cc2c(C(C)C)c(O)c(O)c(C=O)c2c(O)c1-c1c(C)cc2c(C(C)C)c(O)c(O)c(C=O)c2c1O |  |  |  |  |  |  |  |  | 30.1 µM (active) | 29.9 µM (active) | 10 µM (active) | 6.89 µM (active) | 10 µM (active) | 35 µM (active) | 10.2 µM (active) | 33.2 µM (active)
10 | CC[C@@H](CO)NCCN[C@@H](CC)CO | inactive | inactive | inactive | inactive | inactive | inactive | inactive | inactive |  |  |  |  |  |  |  | 
